This is one part of a sample in which hits are shown more often than they occur.
mHTT-CaM PPI inh = disrupts binding of mutant huntingtin to calmodulin; P42858; AlphaScreen His-mHTT/GST-CaM binding, luminescence; inhibition, % at 15 µM; actives 3.6% (n = 190,000);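 note: 0% = both proteins with DMSO and 100% = one protein alone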
Pf apPOL inh = Pf-apPOL DNA polymerase inhibition | AID 1794808 | Recombinant Pf-apPOL, molecular beacon fluorescence, 1.5 h | actives 0.25% (n = 210,000) | inhibition, % at 10 µM
Active calls of the source: *; · = not tested or not shown. Cut-off read from the data, not from the text of the source: active = inhibition above about 50%; inactive = the rest.

SMILES	mHTT-CaM PPI inh	Pf apPOL inh
C[C@@H](c1ccccc1)N1C[C@@H](COCc2ccccc2)Oc2cc(N3CC[C@H](O)C3)ccc2S1(=O)=O	55*	-4
COc1ccc2[nH]cc(CCN3CC(C(=O)Nc4cccc(C)c4C)CC3=O)c2c1 (stereo not drawn)	15	2
O=C1NC(c2ccccc2)=NC1=Cc1ccccc1	·	3
Clc1ccc(C=Nc2c(-c3ccco3)nc3ccccn23)cc1	55*	-2
Cc1oc(C2CCN(C(=O)CC(C)(C)C)CC2)nc1C(=O)N1CCCCC1	3	3
c1ccc(-c2nc(-c3ccccn3)nc(-c3ccccn3)n2)nc1	19	·
CCN(CC)CCC(c1cc(OC)c(OC)c(OC)c1)c1c(OC)cc(OC)c2c(C)cc(=O)oc12 (stereo not drawn)	16	-13
CC(=O)Nc1ccc(S(=O)(=O)NCCSCc2ccc(Cl)c(Cl)c2)cc1	90*	-10
COc1ccc(-c2csc(Nc3cccnc3)n2)cc1	·	11
Cc1ccc(S(=O)(=O)C2(C(=O)NC(C)(C)C)CC2)cc1	-4	-6
COc1ccc(NC(=O)C2CCCN(C(=O)c3cccc(C)c3)C2)cc1Cl (stereo not drawn)	25	-4
Cc1cc(C(c2cc(C)c(N)c(C)c2)c2ccco2)cc(C)c1N	46	-3
CN1C(=O)C(C)(C(=O)N2CCN(c3ccccc3F)CC2)Oc2cccnc21 (stereo not drawn)	-4	-2
O=C(NCc1cccc(F)c1)C1CCCN(c2cnn(Cc3ccccc3)c(=O)c2)C1 (stereo not drawn)	-3	-6
Cc1cccc(CN(c2ccc(Br)cc2)S(C)(=O)=O)c1	-23	0
COc1ccccc1/C=C1/C(=O)N(c2cccc(Cl)c2)N=C1C	22	2
CC12CCC(C(=O)Nc3ccc4c(c3)OCCO4)(CC1=O)C2(C)C (stereo not drawn)	5	2
COc1cccc(/C=C2\C(=O)NN(c3ccc(Br)cc3)C2=O)c1	7	1
Cc1ccc(S(=O)(=O)CCC(=O)Nc2ncc(Br)s2)cc1	69*	0
Cc1c(C(=O)N2CCN(C)CC2)c(C2CC2)nn1-c1ccc(Cl)c(Cl)c1	56*	-3
CCOc1ccccc1N1CCN(C(=O)C2CCN(CCCc3ccccc3)CC2)CC1	8	-6
Cc1nc(SCC(=O)c2ccc(O)cc2O)n[nH]1	1	-2
CC(=O)c1cccc(N2COc3ccc(Cl)cc3C2)c1	22	-6
CCN(CC)c1ccc(/C=C2/C(=O)N(c3ccc(Cl)c(C(=O)O)c3)N=C2C)cc1	59*	-2
Cc1ccc(Nc2nccc(C3CCCN(C(=O)c4ccco4)C3)n2)cc1 (stereo not drawn)	87*	-5
SMILES	mHTT-CaM PPI inh	Pf apPOL inh
COc1ccccc1N1CCN(C(=O)c2ccccc2F)CC1	-2	-3
CCCCOc1ccc(N2C(=O)CC(NCc3ccc4c(c3)OCO4)C2=O)cc1 (stereo not drawn)	8	-3
Cc1ccc(NC(=O)C2CC(=O)N(CCc3c[nH]c4ccc(C)cc34)C2)c(C)c1 (stereo not drawn)	25	3
O=C(NCC(=O)N1CCN(c2ncccn2)CC1)c1c[nH]c2ccccc12	-11	-10
O=C(Nc1nnc(C2CC(=O)N(c3ccc(F)cc3)C2)o1)c1cccc(Cl)c1 (stereo not drawn)	35	2
COc1ccc(CCNC(C)=O)cc1	-6	0
O=C1C(N2CCCC2)=C(N2CCN(S(=O)(=O)c3ccccc3)CC2)C(=O)c2ccccc21	80*	-4
O=C1NN(c2ccc(Cl)c(Cl)c2)C(=O)/C1=C/c1ccc(-c2ccc3c(c2)COC3=O)o1	60*	56*
FC(F)(F)c1ccc2c(c1)Nc1ccccc1S2	·	12
COc1cc(C2C(C#N)=C(N)Oc3n[nH]c(-c4ccc(Br)cc4)c32)cc(OC)c1O (stereo not drawn)	87*	-8
O=C(Nc1c2c(nn1-c1ccc([N+](=O)[O-])cc1)CSC2)c1cccs1	55*	-4
Cn1c(=O)[nH]c2nnc(-c3ccc(Cl)cc3)nc2c1=O	6	-3
CC(C)(C)n1cnc2cc(NCc3ccc(Br)cc3)ccc21	61*	-4
COc1ccc(NC(=O)[C@@H]2CC=C[C@@H]3CCN(Cc4ccc(Cl)c(Cl)c4)C(=O)[C@@H]32)cc1	96*	-6
O=C(c1ccc(C#CC2(O)CCCCC2)cc1)N1CCN(c2ccc(F)cc2)CC1	52*	-14
O=C(c1ccc2c(c1)C1C=CCC1C(c1ccc([N+](=O)[O-])cc1)N2)N1CCOCC1 (stereo not drawn)	70*	-12
COc1ccc(OC)c(NC(=O)c2cc(C)n(CCN(C)C)c2C)c1	23	-1
O=C1c2ccccc2NC(c2cccs2)N1c1ccccc1 (stereo not drawn)	1	-2
Cc1ccc(CNC(=O)C2(C)CCCN(C(=O)c3ccccc3C(F)(F)F)C2)cc1 (stereo not drawn)	8	-1
O=c1c(-c2ccc(Br)cc2)coc2cc(O)cc(O)c12	52*	33
O=C(C1CC(c2ccccc2F)=NO1)N1CCc2ccccc2C1 (stereo not drawn)	-13	1

Screens: PubChem BioAssay, University of Kansas High Throughput Screening Laboratory
